What follows are compounds tested on Scedosporium aurantiacum CBS 136046 (assay: growth inhibition relative to DMSO control (OD600); higher = more antifungal activity, active = 80 or more; extreme values may be limits of the assay). Conditions: 5 µM; 72 h; 37 °C.
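Further: conidia screened in RPMI 1640 medium under 5% CO2, growth read by spectrophotometer, medium with 0.5% DMSO serving as the untreated reference.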

Growth inhibition, inactive:
O=C(O)c1cc(-c2ccc(Br)cc2)nc2ccc(Cl)cc12 15.5%, CCCCSc1nc(N)c2[nH]c(=O)c(=O)n(Cc3ccccc3)c2n1 6.53%, CCc1ccc(C2CC(C(F)(F)F)n3ncc(C(=O)NCc4ccc(OC)cc4)c3N2)cc1 (centres undefined) 34.5%, FC(F)(F)Oc1ccc(Nc2ccc3cccc(Cl)c3n2)cc1 25.3%, O=c1oc2ccc(Br)cc2cc1CSc1ncc[nH]1 18.7%, O=c1cc(OCc2ccccc2)ccn1Cc1ccccc1 9.92%, Cc1[nH]c2ccccc2c1CCNCc1ccc(/C=C/C(=O)NO)cc1 26.8%, C[C@H](NC(=O)C(=O)Nc1ccccc1C(C)(C)C)C(=O)N[C@@H](CC(=O)O)C(=O)COc1c(F)c(F)cc(F)c1F 11.6%, O=C(Nc1nnc(-c2ccc(Cl)cc2)o1)c1nc2ccccc2s1 15.8%, Cc1c(CN(C)C(=O)/C=C/c2cnc3c(c2)C(C)(C)C(=O)N3)oc2ccccc12 19.3%, Nc1nc2c(Cc3cccnc3)c[nH]c2c(=O)[nH]1 2.57%, O=c1[nH]cnc2c1ncn2[C@H]1CC[C@@H](CO)O1 10.6%, Cc1nc2ccc(Oc3ccccc3)cc2c2c1CCN2CCc1ccccc1 54.5%, C[C@@H]1O[C@@H]1P(=O)(O)O 3.95%, Cc1c(F)cccc1NC(=O)Nc1ccc(Cl)c(S(=O)(=O)[C@H]2CCCNC2)c1O 4.56%, C[C@@H](NC(=O)c1cccc(-c2cnc(-c3cc4ccccc4cn3)[nH]2)c1)c1ccc(F)cc1 18.9%, Nc1nc(O)c(Br)c(-c2cccc(Cl)c2)n1 4.65%, CCN(CC)CCn1c(=N)n(CC(O)COc2ccc(Cl)cc2Cl)c2ccccc21 (centres undefined) 10.2%, CC(C)(C)c1ccc(C(=O)NC(=O)N2CCCc3ccccc32)cc1 0.0285%, CN(Cc1ccc(C(C)(C)C)cc1)Cc1cccc2ccccc12 37.7%, C=C(C)n1c(=O)n(Cc2ccccc2C)c2ccccc21 21.5%, CC1=C(/C=C/C(C)=C/C=C/C(C)=C/C(=O)Nc2ccc(O)cc2)C(C)(C)CCC1 14.5%, C[Si]1(C)CCN(Cc2cc(-c3ccc(Cl)cc3)n(-c3ccc(Cl)cc3)n2)CC1 10%, N=C(N)NCCCCC(=O)Nc1cc(C(F)(F)F)cc(NC(=O)c2cc(C(=O)Nc3cc(C(F)(F)F)cc(NC(=O)CCCCNC(=N)N)c3O[C@@H]3CCNC3)ncn2)c1O[C@@H]1CCNC1 37.1%, O=C(Cn1cnc2ccccc2c1=O)Nc1ccccc1 1.51%, CN(C)CCNC(=O)c1cccc2cccnc12 2.13%, Nc1ccc(-c2nc3cc(C(F)(F)F)ccc3n2C23CC4CC(CC(C4)C2)C3)cc1 27.1%, Nc1cccc(-c2nc(N)nc(NC3Cc4ccccc4C3)n2)c1 21.5%, NC[C@H]1OB(O)c2c(OCCCO)cccc21 34.1%, COc1ccc(C)cc1NC(=O)c1ccc(S(=O)(=O)N2CCCCC2)cc1 32.4%, CCC(CC)[C@H](NC(C)=O)[C@@H]1[C@H](O)[C@@H](C(=O)O)C[C@H]1NC(=N)N 14.3%, NS(=O)(=O)c1ccc(NC(=O)NC(c2ccccc2)c2ccccc2)cc1 25.6%, Cc1onc(-c2ccccc2)c1-c1ccc(S(N)(=O)=O)cc1 41.2%, CC(C)Nc1ncnc2c1cnn2-c1ccc(Cl)cc1 10.7%, C=C(C)[C@@H]1CC[C@]2(C(=O)O)CC[C@]3(C)[C@H](CC[C@@H]4[C@@]5(C)CC[C@H](O)C(C)(C)[C@@H]5CC[C@]43C)[C@@H]12 1.06%, COC(=O)Nc1nc2cc(Sc3ccccc3)ccc2[nH]1 0.273%, Fc1ccc(-c2nc(-c3c[nH]c4ccc(Br)cc34)[nH]c2-c2ccc(F)cc2)cc1 28.1%, CC[N+]1(C/C2=C/CCCCCC2)CCC(NC(=O)C2c3cc(Cl)ccc3Oc3ccc(Cl)cc32)CC1 (centres undefined) 9.71%, O=C(Nc1nnc(-c2ccc(Cl)cc2)o1)c1ccc(F)cc1 48.5%
